# Assay outcomes: PubChem BioAssay, National Center for Advancing Translational Sciences (NCATS)
# Shown are actives, neighbours in structure and some others; about 6.5% of the full set was active somewhere.
# Giardia killer: kills Giardia lamblia | Giardia lamblia trophozoite viability | activity change, % at 7.66 µM, hits read low | AID 540267 | 340,000 tested, 0.15% active; in the data active = activity change below about -80%; inconclusive = between about -30% and that limit;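 note: parasites exposed to compound for two days anaerobically before the ATP read; % is set by controls: 0 for no effect and ±100 for the full control effect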
#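 Viability, read as ATP luminescence: trophozoites at 100 cells/well, compound added, 48 hrs anaerobic at 37 deg C, then 15-30 min room-temperature development before reading.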
# HepG2 tox: HepG2 cytotoxicity, counter-screen for TGF-b inhibitors | HepG2 CAGA-GFP viability, ATP luminescence, 18 h | Potency, µM (highest dose often 46.1 µM), for inactives: top-dose activity change, negative = cytotoxicity, usual class: cytotoxic | 410,000 tested, 0.76% active | AID 588856; note: potency is the fitted concentration of half-maximal effect
#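 HepG2 CAGA-GFP cells (1000/well, DMEM with 1% FBS) received compound, then TGF-beta at 500 pg/mL final, and were incubated 18 hours at 37 degrees C. Viability was read by CellTiter-Glo luminescence. Media-only wells were set as complete cell-killing and DMSO as no toxicity.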
# HT1080NT lethal: kills 2HG-producing HT-1080-NT fibrosarcoma cells; HT-1080-NT fibrosarcoma viability, CellTiter-Glo ATP luminescence, 48 h; Potency, µM (titrated, usually from 46.1 µM), for inactives: at the highest dose activity, negative = less viability, usual class: cytotoxic; 360,000 tested, 1.6% active; AID 686970;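 note: NT is the 2HG producing partner of a matched IDH1 knockdown line; potency is the fitted concentration of half-maximal effect; 0% = DMSO-treated cells and -100% = media-only wells without cells; nearly all actives have a fitted effect of over 55% in size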
#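 Viability of the 2HG-overproducing fibrosarcoma line after 48 hours of compound exposure at 37 degrees C was determined by luminescence with CellTiter-Glo, and concentration-effect curves were then fitted and categorized.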
# IL1B secr inh: inhibitors of inflammasome signaling (IL-1 beta secretion) | THP-1 LPS/ATP IL-1B secretion, AlphaLISA, 16 h; hits give low values | activity change, % at 57.5 µM | 360,000 tested, 4.7% active | AID 743279; in the data active = activity change below about -50%; inconclusive = mostly about -30% to -49%; note: % is set by controls: 0 for no effect and ±100 for the full control effect
#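 Secreted IL-1B measured by AlphaLISA bead assay after 16 h compound exposure of THP-1 cells; compounds (final up to 57.5 uM) added 1 h before LPS (250 ng/mL) and ATP (1.25 mM) stimulation; lower signal means less secretion.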
# TGFb inhibitor: inhibitors of TGF-b signaling. HepG2 CAGA-GFP TGF-b/SMAD3 reporter, GFP fluorescence, 18 h; TGF-beta stimulated, 500 pg/mL final. Potency, µM (series often up to 46.1 µM), for the others: at the highest dose activity, negative = inhibition, hits mostly inhibitors. 410,000 tested, 1.2% active. AID 588855; note: potency is the fitted concentration of half-maximal effect; % is set by controls: 0 for no effect and ±100 for the full control effect; nearly all actives have a fitted effect of over 65% in size
#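 Smad-responsive CAGA-GFP expression was quantified in HEPG2 cells exposed to compounds and 500 pg/mL final TGF-beta for 18 h at 37 degrees C; unstimulated wells defined full inhibition.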
# HT1080 IDH1KD tx: HT-1080 IDH1 knockdown cell toxicity (counter line) | HT-1080 IDH1 knockdown viability, ATP luminescence, 48 h | Potency, µM (titrated, usually from 46.1 µM), without a hit: at the top dose activity, negative = toxicity, most hits filed as cytotoxic | 360,000 tested, 2% active;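 note: potency is the fitted concentration of half-maximal effect; 0% = DMSO wells and -100% = cell-free medium wells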
#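 HT-1080-IDH1KD cells (IDH1 knocked down), 750/well in RPMI with 5% FBS, treated with compound 48 h at 37 degrees C. Viability by CellTiter-Glo luminescence, normalised to DMSO and no-cell wells; concentration-response curves classed.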
# * marks the source's active call; other numbers are inactive results; ? = inconclusive; nt = no result shown; [ ] = another dose, or the depositor's remark. Unless noted, calls come from the whole dose curve; as a rule, active = well fitted curve in the direction sought with a large enough effect; inconclusive = small, poorly fitted or top-dose-only effect, or another doubt; inactive = no such curve, though single readings can be large; an effect the other way counts as inactive or inconclusive.
SMILES,Giardia killer,HepG2 tox,HT1080NT lethal,IL1B secr inh,TGFb inhibitor,HT1080 IDH1KD tx
CCCN(Cc1cccs1)C(=O)Nc1ccc(OCC)cc1,nt,-15%,nt,nt,-6%,nt
CCCC(=O)Nc1nc(-c2ccc(Cl)s2)cs1,-1,-15%,-4%,0,-23%,-10%
Cc1c(CN2CCC(CO)(Cc3cccc(C(F)(F)F)c3)CC2)c2ccccc2n1C,-11,25µM*,-13%,-94*,?,?
CNCc1ccccc1Sc1cccc2ccccc12,-9,-44%,-14%,-55*,?,-26%
Cc1ccc2c(c1)[C@H]1[C@H](CO2)[C@H](c2ccccc2)[C@]2(C)C(=O)Nc3ccccc3C(=O)N12,-22,-19%,5.8µM*,-60*,-26%,6.5µM*
Cc1ccc2c(c1)c1c(n2CC(O)CN2CCCCC2C)CCCC1 (stereo unspecified),3,-20%,18µM*,0,0%,?
COc1ccc(C)cc1NC(=O)NCCC1=CCCCC1,-9,-21%,5%,-7,?,26%
CCCCN(CC)Cc1ccc(CNC(=O)Nc2ccc(F)cc2)o1,-10,-30%,10µM*,0,?,?
CN(CC(=O)NCC(=O)Nc1ccc(F)cc1)CC(=O)Nc1ccc(Cl)c(C(F)(F)F)c1,0,-43%,-1%,-72*,?,-11%
N#CC1=C(N)Oc2n[nH]c(-c3cccs3)c2C1c1ccncc1 (stereo unspecified),-21,9%,13%,-10,-9%,10%
CCc1ccc([C@@H]2CC=C(C(=O)O)[C@H](c3ccccc3F)N2S(=O)(=O)c2ccc(C)cc2)cc1,-2,-31%,-13%,18,-15%,-11%
Clc1cc(Br)ccc1NCc1cccnc1,18,-5%,-2%,-19,-6%,-5%
COc1ccc(CCNC(=O)c2nc(-c3ccc(Cl)cc3)n3c2CCCCC3)c(OC)c1,nt,-25%,nt,nt,8.9µM*,nt
O=C(COC(=O)c1ccccc1C(=O)c1ccccc1)Nc1ccc(SC(F)F)cc1,-17,-29%,-28%,-77*,3%,?
CC1=C(C(=O)N(C(C)C)C(C)C)CC(CC(=O)NC2CCCC2)C(=O)N1Cc1ccc(C(C)(C)C)cc1 (stereo unspecified),nt,-72%,?,-68*,?,?
CN1CCN(c2ccc(NC(=O)c3cccs3)cc2)CC1,-6,0%,0%,-12,0%,-1%
Cc1c(C(=O)N/N=C/C(C)C)[nH]c2c([N+](=O)[O-])cccc12,-21,-26%,?,80,-29%,2.6µM*
Nc1nonc1-n1nnc(C(=O)N/N=C/c2ccccc2)c1CN1CCc2ccccc21,-12,-5%,0%,6,-7%,5%
O=C(CSc1nnc(COc2ccc(F)cc2)o1)N1CCCCC1,-4,9%,4%,6,9%,4%
CC(C)(C)NCc1cc(Br)ccc1OCc1cccs1,-21,-6%,-22%,-59*,11%,-11%
O=C(C1CCCN(Cc2nc(-c3ccc(Cl)cc3)no2)C1)N1CCOCC1 (stereo unspecified),12,-3%,?,-83*,-4%,-19%
COCCNc1nc2sc3c(c2c(=O)n1Cc1ccco1)CCCCC3,4,-24%,-25%,12,-6%,?
COc1ccc2c(c1)c1c(c(=O)n(CCc3ccccc3)c(=O)n1Cc1cccc(C)c1)n2C,nt,12%,nt,nt,13%,nt
CCCC(O)(c1ccc(CC)cc1)C(CN1CCOCC1)c1ccccc1 (stereo unspecified),-16,-28%,33µM*,?,?,21µM*
Cc1cc(C)c2nc(N3CCC(C(=O)NCCCN4CC(C)CC(C)C4)CC3)sc2c1 (stereo unspecified),4,10%,nt,-17,-3%,nt
SMILES,Giardia killer,HepG2 tox,HT1080NT lethal,IL1B secr inh,TGFb inhibitor,HT1080 IDH1KD tx
Cn1c(C2CCCCC2)nc2ccccc21,-8,-35%,-5%,-19,-8%,-7%
O=[N+]([O-])c1nn(-c2ccc3c(c2)OCCO3)n(O)c1=NCCCO,?,-21%,-7%,8,-4%,1%
O=S(=O)(Nc1cccc(-c2cn3cccnc3n2)c1)c1ccc(Cl)cc1,6,-17%,2%,-70*,-16%,-8%
Cc1ccc(C(CNS(=O)(=O)c2ccc(C)cc2)N2CCN(C)CC2)cc1 (stereo unspecified),3,-24%,-6%,-6,20%,-1%
COc1ccc(C(=O)c2ccc(Cl)c([N+](=O)[O-])c2)cc1,-11,-27%,?,-101*,?,5.8µM*
Cc1ccc(NC(=S)N(CCN(C)C)Cc2cc3cc(C)cc(C)c3[nH]c2=O)cc1,-6,-24%,-10%,-53*,-9%,-12%
O=C(C1CCC1)N1CCc2cc(S(=O)(=O)Nc3ccc4c(c3)OCO4)ccc21,-22,-17%,-16%,?,-4%,16µM*
COC(=O)c1ccc(C2/C(=C(\O)c3ccc4c(c3)OCCO4)C(=O)C(=O)N2c2nnc(C)s2)cc1 (stereo unspecified),6,0%,6%,-22,8%,6%
COC(=O)c1oc2ccc(Br)cc2c1NC(=O)CN1CCN(C)CC1,10,-17%,0%,-53*,1%,-3%
COc1ccc(CNC(=O)COC(=O)CCC(=O)c2cccs2)cc1,-29,-2%,-3%,14,-8%,3%
Cc1nc2c(C)cccn2c(=O)c1NC(=O)c1ccco1,-5,0%,3%,-2,-18%,8%
C#CCOCCOCCOCCNc1nc(N2CCN(C(=O)CCCCCCCCCCNC(=O)[C@@H]([C@H](C)O)n3cc(C)nn3)CC2)nc(N2CCN(C(=O)CCCCCCCCCCNC(=O)[C@@H]([C@H](C)O)n3cc(C)nn3)CC2)n1,5,-3%,-27%,-18,-9%,21µM*
Clc1ccccc1-c1nnc2sc(-c3ccncc3)nn12,-8,-23%,8%,-30,2%,4%
CCOC(=O)c1ccc(N=C2SC(C(=O)NC)CC(=O)N2Cc2ccc(F)cc2)cc1 (stereo unspecified),19,7%,?,2,-26%,0%
O=C(c1cc(C2CC2)nn1-c1ccccc1)N1CCN(c2ccc(O)cc2)CC1,26,-6%,0%,-13,0%,-16%
CC1(C)CN(c2ccc(Br)cc2Br)C1=O,-16,-15%,7%,0,-22%,2%
CCc1ccc(NC(=O)CSc2nc3ccccc3nc2Cc2ccc(C)cc2)cc1,nt,7%,nt,nt,-2%,nt
COC(=O)c1c(NC(=O)CN2CCN(Cc3ccc4c(c3)OCO4)CC2)sc(C)c1C,-5,-78%,?,-76*,-48%,?
